{"source": "PubChem BioAssay AID2006", "about": "(Sanford-Burnham Center for Chemical Genomics, 2009)", "molecular_target": "SUMO-conjugating enzyme UBC9 (Homo sapiens) (UniProt P63279)", "sequence (P63279 whole entry, looked up)": "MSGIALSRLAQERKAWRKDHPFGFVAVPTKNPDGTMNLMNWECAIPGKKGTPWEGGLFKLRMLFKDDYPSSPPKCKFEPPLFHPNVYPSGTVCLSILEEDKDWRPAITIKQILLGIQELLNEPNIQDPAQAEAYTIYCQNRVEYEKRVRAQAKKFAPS", "experiment": "inhibitors of in vitro SUMOylation cascade, primary screen, biochemical, HTRF, uHTS (AID 2006)", "details": "HTRF SUMOylation assay, SAE1/SAE2 + UBC9, in vitro, at 35 µM, stronger effect = higher value", "note": "Among all 290,000 compounds or so, about 1,000 (0.34%) were called active. Rule as the data show it: active = inhibition above about 50% (passing the limit was not always enough); inconclusive = no clear call, values can overlap the other calls. Many of the other results were omitted from the sample, so actives are more common in it than they were."}
{"smiles": "COC(=O)C1=C(C)NC(=O)CC1c1ccccc1OC", "note": "(stereo not given)", "values": [{"measurement": "inhibition", "result": "10.4% (inactive)"}]}
{"smiles": "Cc1nn(C)c(Cl)c1CN1CCC(n2nccc2NC(=O)C2CCCC2)CC1", "values": [{"measurement": "inhibition", "result": "3.6% (inactive)"}]}
{"smiles": "CCc1nn(CCCC(=O)NC(C)c2ccccc2)c(=O)c2cc3occc3n12", "note": "(stereo not given)", "values": [{"measurement": "inhibition", "result": "10.2% (inactive)"}]}
{"smiles": "Oc1ccc(C2Nc3cccc4cccc(c34)N2)cc1", "values": [{"measurement": "inhibition", "result": "31.7% (inactive)"}]}
{"smiles": "CSc1nnc(SCc2nc3sc(C(=O)O)c(C)c3c(=O)[nH]2)s1", "values": [{"measurement": "inhibition", "result": "50.2% (active)"}, {"measurement": "inhibition", "setting": "average of repeat tests", "result": 70.2, "unit": "%"}]}
{"smiles": "O=C(Nc1ccccc1Cl)Nn1cnnc1", "values": [{"measurement": "inhibition", "result": "10.4% (inactive)"}]}
{"smiles": "CCOC(=O)CN(C(=O)COc1nc(C)cc(C)c1C#N)c1ccc(Cl)cc1", "values": [{"measurement": "inhibition", "result": "16.2% (inactive)"}]}
{"smiles": "Cc1ccc(N=C2NC(=O)/C(=C/C=C/c3ccco3)S2)cc1C", "values": [{"measurement": "inhibition", "result": "54.8% (active)"}]}
{"smiles": "Cc1ccc(/C=C/C(=O)Nc2ccc([N+](=O)[O-])c(NC(=O)/C=C/c3ccc(C)o3)c2)o1", "values": [{"measurement": "inhibition", "result": "74.6% (active)"}]}
{"smiles": "CCOC(=O)N1CC=C2C(C#N)=C(N)C(C#N)(C#N)[C@H](c3cccs3)[C@H]2C1", "values": [{"measurement": "inhibition", "result": "-13.8% (inactive)"}]}
{"smiles": "Cc1ccc(-c2nc(SCC(=O)Nc3ccccc3OC(F)F)c3c(C)c(C(=O)O)sc3n2)cc1", "values": [{"measurement": "inhibition", "result": "77.1% (active)"}]}
{"smiles": "COc1ccccc1NC(=O)C1CCCN1S(=O)(=O)c1ccc(Cl)cc1", "note": "(stereo not given)", "values": [{"measurement": "inhibition", "result": "-4.9% (inactive)"}]}
{"smiles": "C=CCN(CC=C)S(=O)(=O)c1ccc(C(=O)Nc2nc3c(s2)CCc2ccccc2-3)cc1", "values": [{"measurement": "inhibition", "result": "-14.9% (inactive)"}]}
{"smiles": "COc1ccc(NC(=O)CC(NC(C)c2ccccc2)C(=O)O)cc1", "note": "(stereo not given)", "values": [{"measurement": "inhibition", "result": "6.5% (inactive)"}]}
{"smiles": "O=C(N/N=C/c1cc(Cl)cc([N+](=O)[O-])c1O)C(O)(c1ccccc1)c1ccccc1", "values": [{"measurement": "inhibition", "result": "-22% (inactive)"}]}
{"smiles": "O=[N+]([O-])/C=C/c1ccc2c(ccn2Cc2ccccc2)c1", "values": [{"measurement": "inhibition", "result": "19.7% (inactive)"}]}
{"smiles": "CC(CC(=O)N1CCN(S(=O)(=O)c2ccccc2)CC1)n1cncn1", "note": "(stereo not given)", "values": [{"measurement": "inhibition", "result": "14.6% (inactive)"}]}
{"smiles": "Cc1ccc(/C=C/C(=O)Nc2cc(S(=O)(=O)N3CCCCCC3)ccc2OCC(F)(F)F)o1", "values": [{"measurement": "inhibition", "result": "25.6% (inactive)"}]}
{"smiles": "COCCNC(=O)Nc1ccc2nc(-c3ccco3)c(-c3ccco3)nc2c1", "values": [{"measurement": "inhibition", "result": "95.3% (active)"}, {"measurement": "inhibition", "setting": "average of repeat tests", "result": 62.6, "unit": "%"}]}
{"smiles": "O=C1CN(C(=O)c2cc(F)cc(F)c2)c2ccccc2N1", "values": [{"measurement": "inhibition", "result": "6.7% (inactive)"}]}
{"smiles": "COc1ccc(CN2CC(C(=O)NCCc3ccc(Cl)cc3)CC2=O)cc1", "note": "(stereo not given)", "values": [{"measurement": "inhibition", "result": "10.3% (inactive)"}]}
{"smiles": "COc1ccc(N(C)C(=O)C2CCN(S(=O)(=O)c3cccc4nsnc34)CC2)cc1", "values": [{"measurement": "inhibition", "result": "11.4% (inactive)"}]}
{"smiles": "CCOc1ncccc1C(=O)NCCc1ccc(OC)cc1", "values": [{"measurement": "inhibition", "result": "-5.7% (inactive)"}]}
{"smiles": "CC(C)[C@H](NC(=O)N1c2ccccc2NC(=O)[C@@H]1C(C)C)C(=O)N[C@H](C(=O)O)c1ccccc1", "values": [{"measurement": "inhibition", "result": "12.1% (inactive)"}]}
{"smiles": "Cc1ccc(S(=O)(=O)c2c(N)n(C)c3nc4ccccc4nc23)cc1", "values": [{"measurement": "inhibition", "result": "18.6% (inactive)"}]}
{"smiles": "COc1ccc(N2CCN(C3CCCCC3NS(=O)(=O)c3ccccc3)CC2)cc1", "note": "(stereo not given)", "values": [{"measurement": "inhibition", "result": "-12.9% (inactive)"}]}
{"smiles": "CCOC(=O)c1c(-c2ccccc2)oc2cc(Br)c(O)cc12", "values": [{"measurement": "inhibition", "result": "6.4% (inactive)"}]}
{"smiles": "Cc1ccc(NS(=O)(=O)c2ccc(-c3coc(C)n3)cc2)c(C)c1", "values": [{"measurement": "inhibition", "result": "-8.6% (inactive)"}]}
{"smiles": "Cc1cccc(N(CC(=O)N=Nc2c(O)[nH]c3ccccc23)S(C)(=O)=O)c1C", "values": [{"measurement": "inhibition", "result": "-5.8% (inactive)"}]}
{"smiles": "O=C(Nc1ccc(N2CCCC2=O)cc1)c1cncc(Br)c1", "values": [{"measurement": "inhibition", "result": "-7.3% (inactive)"}]}
{"smiles": "COCC(C)OC(=O)c1c(N)n(CCCN2CCOCC2)c2nc3ccccc3nc12", "note": "(stereo not given)", "values": [{"measurement": "inhibition", "result": "48.2% (inactive)"}]}
{"smiles": "O=C(CN1CCN(S(=O)(=O)c2ccc(F)cc2)CC1)NC1CC1", "values": [{"measurement": "inhibition", "result": "8.8% (inactive)"}]}
{"smiles": "CCc1ccc(-c2cc(C(=O)NCc3ccco3)c3ccccc3n2)s1", "values": [{"measurement": "inhibition", "result": "59.3% (active)"}]}
{"smiles": "Nc1c(NCCc2ccccc2)c2ccccc2oc1=O", "values": [{"measurement": "inhibition", "result": "6.6% (inactive)"}]}
{"smiles": "CCOC(=O)C1CCN(S(=O)(=O)c2ccc3c(c2)N(C)C(=O)CC(=O)N3C)CC1", "values": [{"measurement": "inhibition", "result": "10.1% (inactive)"}]}
{"smiles": "Cc1[nH]c2c(C(=O)N3CCCC(CCC(=O)NCc4ccccc4F)C3)cccc2c1C", "note": "(stereo not given)", "values": [{"measurement": "inhibition", "result": "-0.7% (inactive)"}]}
{"smiles": "Cc1nc2c(c(=O)n1Cc1ccco1)c1nc3ccccc3nc1n2Cc1ccccc1", "values": [{"measurement": "inhibition", "result": "31.7% (inactive)"}]}
{"smiles": "COc1ccc(C2NC(=O)N(C)C(C)=C2[N+](=O)[O-])cc1", "note": "(stereo not given)", "values": [{"measurement": "inhibition", "result": "-5.6% (inactive)"}]}
{"smiles": "CCC(C)(C)NC(=O)C(c1ccc(OC)cc1)N(C(=O)CCC(=O)Nc1cc(C)on1)c1ccc(OC)cc1OC", "note": "(stereo not given)", "values": [{"measurement": "inhibition", "result": "6% (inactive)"}]}
{"smiles": "O=C(CN1CCN(C(=S)NC2CCCC2)CC1)Nc1ccc(Oc2ccccc2)cc1", "values": [{"measurement": "inhibition", "result": "-21.3% (inactive)"}]}
{"smiles": "Cn1c(-c2ccco2)nc2cc3ccccc3cc21", "values": [{"measurement": "inhibition", "result": "44.7% (inactive)"}]}
{"smiles": "CCc1nn(CCCC(=O)NCc2ccc(C)cc2)c(=O)c2cc3occc3n12", "values": [{"measurement": "inhibition", "result": "-4.3% (inactive)"}]}
{"smiles": "Cc1ccc(NS(=O)(=O)c2ccc3c(c2)n(C)c(=O)c(=O)n3C)c(C)c1", "values": [{"measurement": "inhibition", "result": "9% (inactive)"}]}
{"smiles": "O=C(CCc1ccccc1)Nc1ccnn1C1CCN(Cc2ccc(OCCO)cc2)CC1", "values": [{"measurement": "inhibition", "result": "6.4% (inactive)"}]}
{"smiles": "COc1c(O)ccc2c1CN1CCc3cc4c(cc3C1C2)OCO4", "note": "(stereo not given)", "values": [{"measurement": "inhibition", "result": "12.8% (inactive)"}]}
{"smiles": "CC(=O)N1c2ccc(S(=O)(=O)N3CCCC(C(=O)Nc4cccc(F)c4)C3)cc2CC1C", "note": "(stereo not given)", "values": [{"measurement": "inhibition", "result": "12.3% (inactive)"}]}
{"smiles": "Cc1c(Cl)cccc1NC(=O)CCC(=O)N/N=C/c1ccco1", "values": [{"measurement": "inhibition", "result": "-5.3% (inactive)"}]}
{"smiles": "CC(=O)Nc1ccc(-c2cn3cccnc3n2)cc1", "values": [{"measurement": "inhibition", "result": "55.4% (active)"}, {"measurement": "inhibition", "setting": "average of repeat tests", "result": 53.3, "unit": "%"}]}
{"smiles": "COc1ccc(CCNC(=O)CCCCCNC(=O)N2CCn3c2nc2ccccc23)cc1OC", "values": [{"measurement": "inhibition", "result": "15.4% (inactive)"}]}
{"smiles": "CCOC(=O)c1ccc[n+](CC(=O)Nc2ccccc2OC(F)F)c1", "values": [{"measurement": "inhibition", "result": "-3.9% (inactive)"}]}
{"smiles": "O=C(Nc1ccc(S(=O)(=O)Nc2nccs2)cc1)c1cc(-c2ccncc2)nc2ccccc12", "values": [{"measurement": "inhibition", "result": "50% (active)"}]}
{"smiles": "CCN1CC=C2C(C#N)=C(N)C(C#N)(C#N)[C@H](c3ccoc3)[C@H]2C1", "values": [{"measurement": "inhibition", "result": "67.7% (active)"}]}
{"smiles": "CC(C)NS(=O)(=O)c1ccc(OCC(=O)NC2CCCCCC2)cc1", "values": [{"measurement": "inhibition", "result": "2.1% (inactive)"}]}
{"smiles": "CCN(CC)CCCNC(=S)N(CCO)Cc1cc2cc3c(cc2[nH]c1=O)OCO3", "values": [{"measurement": "inhibition", "result": "18.4% (inactive)"}]}
{"smiles": "Cc1nn(Cc2ccccc2)c(C)c1NS(=O)(=O)c1ccccc1", "values": [{"measurement": "inhibition", "result": "3.7% (inactive)"}]}
{"smiles": "CC1CCN(S(=O)(=O)c2ccc3c(c2)n(C)c(=O)n3C)CC1", "values": [{"measurement": "inhibition", "result": "6.7% (inactive)"}]}
{"smiles": "O=C(Nc1ccc(Br)cc1)c1cc(S(=O)(=O)Nc2ccccn2)ccc1Cl", "values": [{"measurement": "inhibition", "result": "3.5% (inactive)"}]}
